From PubChem BioAssay (EPA / NIEHS) come the findings set out here.

Records with an inconclusive call do not appear. The source made the active and inactive calls. The calls were made as follows, unless noted: active = hit-call score of the fitted dose curve at least 0.9, where 1 is the maximum; inconclusive = response in the unintended direction; inactive = score below 0.9.

Chain of rat Gamma-Aminobutyric Acid Type A Receptor, Non-Selective (GABAR-NonSelective), Gabra1 (gene 29705) (P62813 whole entry, looked up): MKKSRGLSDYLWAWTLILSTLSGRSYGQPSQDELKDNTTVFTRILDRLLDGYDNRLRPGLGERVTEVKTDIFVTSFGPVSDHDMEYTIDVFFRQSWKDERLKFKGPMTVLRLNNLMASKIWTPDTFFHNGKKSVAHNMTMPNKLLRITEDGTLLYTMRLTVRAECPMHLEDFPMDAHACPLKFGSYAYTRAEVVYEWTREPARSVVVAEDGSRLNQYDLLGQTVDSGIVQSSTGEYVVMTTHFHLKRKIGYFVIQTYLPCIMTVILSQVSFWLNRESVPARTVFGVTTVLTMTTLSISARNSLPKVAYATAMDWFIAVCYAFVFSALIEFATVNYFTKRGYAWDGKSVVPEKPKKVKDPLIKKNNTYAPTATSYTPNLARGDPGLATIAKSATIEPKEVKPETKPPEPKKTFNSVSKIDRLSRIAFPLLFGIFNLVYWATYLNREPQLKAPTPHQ
Chain of human Constitutive Androstane Receptor (CAR), NR1I3 (gene 9970) (Q14994 whole entry, looked up): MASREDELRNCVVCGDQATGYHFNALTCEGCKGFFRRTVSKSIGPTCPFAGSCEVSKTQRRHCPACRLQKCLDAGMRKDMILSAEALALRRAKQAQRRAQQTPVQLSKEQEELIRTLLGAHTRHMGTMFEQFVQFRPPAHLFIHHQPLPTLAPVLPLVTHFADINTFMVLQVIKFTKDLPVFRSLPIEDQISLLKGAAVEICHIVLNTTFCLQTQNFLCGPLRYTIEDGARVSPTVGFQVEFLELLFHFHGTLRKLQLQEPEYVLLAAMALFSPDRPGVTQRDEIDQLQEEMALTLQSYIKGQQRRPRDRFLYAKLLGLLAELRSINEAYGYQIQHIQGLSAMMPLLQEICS
Chain of bovine Gamma-Aminobutyric Acid Type A Receptor BDZ, alpha 5 site (GABARa5), GABRA5 (gene 523515) (Q08E50 whole entry, looked up): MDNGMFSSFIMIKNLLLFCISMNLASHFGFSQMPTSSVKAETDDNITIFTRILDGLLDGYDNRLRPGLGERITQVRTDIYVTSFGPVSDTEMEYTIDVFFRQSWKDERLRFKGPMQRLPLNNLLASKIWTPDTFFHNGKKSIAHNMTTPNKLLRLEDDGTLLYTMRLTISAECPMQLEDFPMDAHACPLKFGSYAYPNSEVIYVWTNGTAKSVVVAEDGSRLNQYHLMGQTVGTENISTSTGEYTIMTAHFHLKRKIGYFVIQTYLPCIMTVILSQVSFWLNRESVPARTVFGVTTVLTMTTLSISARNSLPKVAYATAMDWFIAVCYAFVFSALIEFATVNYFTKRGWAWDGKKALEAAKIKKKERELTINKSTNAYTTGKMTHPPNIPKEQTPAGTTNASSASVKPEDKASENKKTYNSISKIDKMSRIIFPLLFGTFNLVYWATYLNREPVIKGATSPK
Chain of Voltage-gated inwardly rectifying potassium channel KCNH2 (Homo sapiens) (Q12809 whole entry, looked up): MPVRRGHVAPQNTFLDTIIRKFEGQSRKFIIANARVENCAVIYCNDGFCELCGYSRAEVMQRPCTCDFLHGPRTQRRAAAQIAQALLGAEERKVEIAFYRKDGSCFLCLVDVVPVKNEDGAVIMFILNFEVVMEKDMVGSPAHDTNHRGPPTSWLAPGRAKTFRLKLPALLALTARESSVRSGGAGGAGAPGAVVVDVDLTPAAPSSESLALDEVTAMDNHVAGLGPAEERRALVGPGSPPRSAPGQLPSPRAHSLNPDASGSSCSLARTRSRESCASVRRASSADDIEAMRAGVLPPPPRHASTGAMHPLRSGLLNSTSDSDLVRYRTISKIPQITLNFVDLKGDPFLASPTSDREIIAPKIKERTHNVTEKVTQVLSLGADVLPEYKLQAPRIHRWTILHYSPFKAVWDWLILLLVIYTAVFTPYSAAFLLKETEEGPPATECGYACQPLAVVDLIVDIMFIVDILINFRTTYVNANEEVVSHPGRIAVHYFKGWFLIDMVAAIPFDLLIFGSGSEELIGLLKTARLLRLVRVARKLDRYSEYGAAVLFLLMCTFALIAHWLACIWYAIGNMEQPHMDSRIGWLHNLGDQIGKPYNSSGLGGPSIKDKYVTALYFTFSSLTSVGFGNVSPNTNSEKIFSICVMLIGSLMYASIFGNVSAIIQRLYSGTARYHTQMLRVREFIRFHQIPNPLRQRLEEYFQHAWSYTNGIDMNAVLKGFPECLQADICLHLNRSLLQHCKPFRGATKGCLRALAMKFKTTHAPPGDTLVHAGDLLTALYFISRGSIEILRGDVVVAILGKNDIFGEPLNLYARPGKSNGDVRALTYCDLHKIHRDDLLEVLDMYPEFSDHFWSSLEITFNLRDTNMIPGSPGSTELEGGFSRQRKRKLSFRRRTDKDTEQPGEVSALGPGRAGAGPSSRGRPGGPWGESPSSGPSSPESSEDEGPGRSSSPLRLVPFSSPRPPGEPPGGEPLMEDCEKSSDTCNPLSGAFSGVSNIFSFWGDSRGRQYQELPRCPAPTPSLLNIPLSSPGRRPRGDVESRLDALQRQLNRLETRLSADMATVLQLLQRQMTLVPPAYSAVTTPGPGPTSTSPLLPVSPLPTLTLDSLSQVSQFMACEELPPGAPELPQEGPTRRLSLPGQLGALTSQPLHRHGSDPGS
Chain of rat Peripheral-type Benzodiazepine Receptor (PBR), Tspo (gene 24230) (P16257 whole entry, looked up): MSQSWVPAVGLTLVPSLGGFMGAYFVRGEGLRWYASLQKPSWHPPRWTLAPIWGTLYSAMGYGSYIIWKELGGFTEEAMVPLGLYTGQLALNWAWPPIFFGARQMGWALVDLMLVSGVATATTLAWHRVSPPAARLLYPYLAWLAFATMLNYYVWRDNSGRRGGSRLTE
Chain of human Serotonin, 5-Hydroxytryptamine Receptor 3 (5HT3), HTR3A (gene 3359) (P46098 whole entry, looked up): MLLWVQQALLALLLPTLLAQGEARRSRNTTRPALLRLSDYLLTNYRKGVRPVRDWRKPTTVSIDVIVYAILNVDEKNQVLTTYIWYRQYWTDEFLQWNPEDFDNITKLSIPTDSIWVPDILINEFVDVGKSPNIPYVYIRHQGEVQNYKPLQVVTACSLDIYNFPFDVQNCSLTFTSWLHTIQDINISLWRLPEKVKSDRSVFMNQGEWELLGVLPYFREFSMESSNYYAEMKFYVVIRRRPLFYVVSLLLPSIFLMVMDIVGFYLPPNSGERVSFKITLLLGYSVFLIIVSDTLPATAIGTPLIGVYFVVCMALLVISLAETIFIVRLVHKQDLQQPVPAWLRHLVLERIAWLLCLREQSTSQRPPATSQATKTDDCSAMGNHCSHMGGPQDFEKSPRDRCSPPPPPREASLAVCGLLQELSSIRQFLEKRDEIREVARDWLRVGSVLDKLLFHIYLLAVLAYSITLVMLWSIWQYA
Chain of Small conductance calcium-activated potassium channel protein 1 (Rattus norvegicus) (P70606 whole entry, looked up): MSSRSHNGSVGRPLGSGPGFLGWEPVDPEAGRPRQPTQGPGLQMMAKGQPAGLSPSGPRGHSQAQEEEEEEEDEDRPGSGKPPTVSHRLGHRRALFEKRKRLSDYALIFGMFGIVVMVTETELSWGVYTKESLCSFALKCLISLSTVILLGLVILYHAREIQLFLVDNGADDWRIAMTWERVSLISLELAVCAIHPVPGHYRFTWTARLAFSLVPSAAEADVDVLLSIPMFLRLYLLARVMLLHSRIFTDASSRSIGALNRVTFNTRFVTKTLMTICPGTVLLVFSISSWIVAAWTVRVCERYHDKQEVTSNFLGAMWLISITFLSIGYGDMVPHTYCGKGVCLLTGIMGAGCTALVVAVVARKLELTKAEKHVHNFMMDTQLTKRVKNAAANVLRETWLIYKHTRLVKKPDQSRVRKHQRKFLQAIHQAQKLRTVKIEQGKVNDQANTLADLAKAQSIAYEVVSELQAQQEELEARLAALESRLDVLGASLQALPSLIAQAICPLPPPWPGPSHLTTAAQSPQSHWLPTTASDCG

One assay deals with NCBI gene 24521. The assay can be described thus: NVS_IC_rKATPCh: NovaScreen (NVS) Ion Channel Assay for rat Potassium Channel, ATP-Sensitive (KATPCh) (AID 2283319). In a few lines:
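Rat cortical membranes; radioligand binding at ATP-sensitive K channel site, filter-based scintillation counting 2 h after dosing. Single-point duplicate screen at 25 uM, hits rerun in concentration-response up to 50 uM; loss of signal versus DMSO.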
Turning to `O=C(O)c1cccc(C(=O)O)c1`, the result was inactive. Usually AC50 stands for the midpoint of the concentration-response curve, whichever way the signal moves. As for `Cc1ccc(S(=O)(=O)NC(=O)NN2CCCCCC2)cc1`, the AC50 was 3.58 µM (active). `CCn1nc(C)c2c1C(=O)NCC(c1ccc(O)cc1)=N2`: the outcome was inactive. Turning to `O=C(O)[C@H](O)[C@@H](O)C(=O)O`, the compound was called inactive.

Test system in a further assay: not listed separately
The assay can be described thus: NVS_IC_rCaDHPRCh_L: NovaScreen (NVS) Ion Channel Assay for rat Calcium Channel, Type L, Dihydropyridine Site (CaDHPRCh_L) (AID 2283320). In a few lines:
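Radioligand binding to dihydropyridine site on rat cortical membranes, filter-based scintillation counting, 1 h after dosing. Screened in duplicate at 25 uM; actives rerun in concentration-response up to 50 uM. Loss of signal versus DMSO baseline.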
`C=CCc1cc(S(=O)(=O)c2ccc(O)c(CC=C)c2)ccc1O`: the AC50 was 8.51 µM (active).

Take `CCn1nc(C)c2c1C(=O)NCC(c1ccc(O)cc1)=N2`: the outcome was inactive. `c1ccc(C(O[C@@H]2CCCN(CCc3ccc4c(c3)OCO4)C2)c2ccccc2)cc1`: the concentration at half-maximal activity (AC50) is 6.43 µM (active).

A further assay addresses Sodium channel protein type 1 subunit alpha (Rattus norvegicus) (UniProt P04774). As to the kind of experiment: NVS_IC_rNaCh_site2: NovaScreen (NVS) Ion Channel Assay for rat Sodium Channel, Site 2 (NaCh) (AID 2283322).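 Also: hit means loss of radioligand binding signal relative to DMSO so AC50 marks displacement.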 The procedure, abridged: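 Membranes: rat forebrain. Format: competitive radioligand displacement, filter separation, scintillation readout, 1 h exposure. Primary screen in duplicate at 25 uM; actives retested in concentration series.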
Consider `C=CCc1cc(S(=O)(=O)c2ccc(O)c(CC=C)c2)ccc1O`, for which the AC50 was 22.5 µM (active). Consider `CCn1nc(C)c2c1C(=O)NCC(c1ccc(O)cc1)=N2`, for which the result was inactive. In the case of `CCCCCCCCCC`, the outcome was inactive.

As to `COc1cc(C(C)C)c2c(c1)S(=O)(=O)N(COc1cc(=O)n3cccc(OCCN4CCCCC4)c3n1)C2=O`, the AC50 was 4.01 µM (active).

Turning to `c1ccc(C(O[C@@H]2CCCN(CCc3ccc4c(c3)OCO4)C2)c2ccccc2)cc1`, the AC50 was 0.832 µM (active). For `Cc1nccn1-c1ccc(Sc2cccc(C3(C(N)=O)CCOCC3)c2)cc1`, the AC50 was 17.7 µM (active). For the compound `NC(=O)N1c2ccccc2C=Cc2ccccc21`, the compound was called inactive.

Another assay concerns the target bovine Gamma-Aminobutyric Acid Type A Receptor BDZ, alpha 5 site (GABARa5), GABRA5 (gene 523515) (UniProt Q08E50). The assay can be described thus: NVS_LGIC_bGABARa5: NovaScreen (NVS) Ligand-Gated Ion Channel Assay for bovine Gamma-Aminobutyric Acid Type A Receptor BDZ, alpha 5 site (GABARa5) (AID 2283323). The procedure, abridged:
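Radioligand competitive displacement binding on bovine hippocampal membranes, read 1 hr after dosing by filter-based scintillation counting. Primary screen at 25 uM in duplicate; actives (e.g. ≥30% inhibition) then run in concentration-response up to 50 uM.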
Turning to `CCCOc1ccc(S(=O)(=O)N2CCN(CC)CC2)cc1-c1nc2c(CC)n(Cc3ccccn3)nc2c(=O)[nH]1`, the outcome was inactive. With `c1ccc(C(O[C@@H]2CCCN(CCc3ccc4c(c3)OCO4)C2)c2ccccc2)cc1`, the compound was called inactive.

Regarding `CCOc1ccc2[nH]cc(C(=O)NCc3ccccc3)c(=O)c2n1`, the AC50 is 0.0253 µM (active).

In the next assay the target is rat Glutamate, AMPA Site (AMPA), Gria1 (gene 50592) (UniProt P19490). As to the kind of experiment: NVS_LGIC_rAMPA: NovaScreen (NVS) Ligand-Gated Ion Channel Assay for rat Glutamate, AMPA Site (AMPA) (AID 2283324). In a few lines: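 Rat forebrain membranes; radioligand binding read 1 h after dosing by filtration and scintillation counting. Duplicate single-point screen at 25 uM, then concentration-response to 50 uM for threshold hits (e.g. 30% inhibition); loss of signal vs DMSO.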
Chain of rat Glutamate, AMPA Site (AMPA), Gria1 (gene 50592) (P19490 whole entry, looked up): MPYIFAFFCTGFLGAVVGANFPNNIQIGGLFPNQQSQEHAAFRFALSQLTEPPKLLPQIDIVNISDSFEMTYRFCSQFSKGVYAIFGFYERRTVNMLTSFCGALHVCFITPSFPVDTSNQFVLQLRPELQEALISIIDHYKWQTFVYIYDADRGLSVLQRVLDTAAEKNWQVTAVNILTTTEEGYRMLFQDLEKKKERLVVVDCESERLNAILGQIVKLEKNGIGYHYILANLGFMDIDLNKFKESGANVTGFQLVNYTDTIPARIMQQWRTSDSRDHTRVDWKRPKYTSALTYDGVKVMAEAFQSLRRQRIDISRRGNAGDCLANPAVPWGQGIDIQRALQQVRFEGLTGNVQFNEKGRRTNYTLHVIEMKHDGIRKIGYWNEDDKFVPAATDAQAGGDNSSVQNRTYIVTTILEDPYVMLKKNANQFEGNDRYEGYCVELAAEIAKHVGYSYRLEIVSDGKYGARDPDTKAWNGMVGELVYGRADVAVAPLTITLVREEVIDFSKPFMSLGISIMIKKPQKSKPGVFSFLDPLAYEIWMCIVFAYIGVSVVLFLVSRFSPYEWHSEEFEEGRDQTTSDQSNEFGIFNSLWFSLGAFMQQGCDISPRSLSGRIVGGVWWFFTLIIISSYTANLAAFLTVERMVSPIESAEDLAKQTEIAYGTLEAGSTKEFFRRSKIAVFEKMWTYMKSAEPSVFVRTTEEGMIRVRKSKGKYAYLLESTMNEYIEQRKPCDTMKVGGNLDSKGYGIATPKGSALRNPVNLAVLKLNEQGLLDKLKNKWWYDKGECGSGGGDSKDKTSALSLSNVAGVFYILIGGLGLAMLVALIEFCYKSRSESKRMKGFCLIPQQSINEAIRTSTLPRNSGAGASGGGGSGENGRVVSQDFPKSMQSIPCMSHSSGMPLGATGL
Take `CCN(CC)C(=S)SSC(=S)N(CC)CC`: the compound was classed as inactive. Turning to `CCc1cccc(CC)c1N`, the compound was called inactive. As for `COCc1nnc(-c2ccc[n+]([O-])c2)n1-c1c(Cl)c(Cl)cc2[nH]c(=O)c(=O)[nH]c12`, the AC50 was 12.6 µM (active).

As for `CCCCCCCCCC`, the compound was called inactive. For the compound `O=C1CN(N=Cc2ccc([N+](=O)[O-])o2)C(=O)N1`, the compound was called inactive. As to `OCCOCCOCCO`, the call was inactive.

A further assay has as its target human Serotonin, 5-Hydroxytryptamine Receptor 3 (5HT3), HTR3A (gene 3359) (UniProt P46098). As to the kind of experiment: NVS_LGIC_h5HT3: NovaScreen (NVS) Ligand-Gated Ion Channel Assay for human Serotonin, 5-Hydroxytryptamine Receptor 3 (5HT3) (AID 2283325). In a few lines:
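Radioligand displacement binding to human 5-HT3 from HEK293 membranes, read by filter-based scintillation counting after 1 h. Screen at 25 uM in duplicate; chemicals passing threshold were retested in concentration-response up to 50 uM.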
Take `CCN(CC)C(=S)SSC(=S)N(CC)CC`: the outcome was inactive. `c1ccc2c(c1)-c1cccc3c1c-2cc1ccccc13`: the call was inactive. The same measure, in the same setting: the entry for `CCn1nc(C)c2c1C(=O)NCC(c1ccc(O)cc1)=N2` is “inactive”. Regarding `CCCCCCCCCCCCCCCCOS(=O)(=O)O`, the AC50 is 17.3 µM (active). As for `O=C1CN(N=Cc2ccc([N+](=O)[O-])o2)C(=O)N1`, the call was inactive. Consider `O=c1[nH]cnc2c1ncn2[C@H]1CC[C@@H](CO)O1`, for which the compound was classed as inactive.

For a further assay, the target named is rat Gamma-Aminobutyric Acid Type A Receptor, Non-Selective (GABAR-NonSelective), Gabra1 (gene 29705) (UniProt P62813). The assay can be described thus: NVS_LGIC_rGABAR_NonSelective: NovaScreen (NVS) Ligand-Gated Ion Channel Assay for rat Gamma-Aminobutyric Acid Type A Receptor, Non-Selective (GABAR-NonSelective) (AID 2283326). In a few lines:
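Radioligand displacement on rat whole-brain extract, 1 h, filter scintillation readout; signal loss fitted versus DMSO. Primary screen in duplicate at 25 uM; hits (e.g. ≥30% inhibition) retested in concentration-response up to 50 uM.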
As to `OC(CCl)CCl`, the concentration at half-maximal activity (AC50) is 4.96 µM (active). As for `CCCC(CCC)C(=O)O`, the outcome was inactive.

As to `NC(=O)N1c2ccccc2C=Cc2ccccc21`, the AC50 is 4.66 µM (active).

Regarding `CCOc1ccc2[nH]cc(C(=O)NCc3ccccc3)c(=O)c2n1`, the result was inactive.

The target in another assay is human Constitutive Androstane Receptor (CAR), NR1I3 (gene 9970) (UniProt Q14994). As to the kind of experiment: NVS_NR_hCAR_Agonist: NovaScreen (NVS) Nuclear Receptor Binding Assay for human Constitutive Androstane Receptor Agonism (CAR) (AID 2283328). In a few lines:
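Cell-free TR-FRET binding readout with extracted human CAR protein, read 1 h after dosing. Gain of signal fitted against DMSO baseline. Single-concentration duplicates at 25 uM, then concentration-response up to 50 uM for actives.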
With `COc1cc(C(C)C)c2c(c1)S(=O)(=O)N(COc1cc(=O)n3cccc(OCCN4CCCCC4)c3n1)C2=O`, the result was inactive. Still for that read-out and setting: next, `Cc1nc(-c2ccccn2)ncc1C(=O)Nn1cc(C)c2cc(F)ccc21`: “inactive”. As for `OCCOCCOCCO`, the outcome was inactive.

The next assay deals with human Peripheral-type Benzodiazepine Receptor (PBR), TSPO (gene 706) (UniProt P30536). The assay can be described thus: NVS_MP_hPBR: NovaScreen (NVS) Membrane Protein Assay for human Peripheral-type Benzodiazepine Receptor (PBR) (AID 2283331).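 Also: hits reduce radioligand binding relative to DMSO baseline.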 The procedure, abridged: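 Radioligand displacement on human colonic cell membranes, 1 h incubation; bound radioactivity by filtration and scintillation counting. Primary screen in duplicate at 25 uM single concentration, actives followed up in concentration series; loss of binding versus DMSO.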
Chain of human Peripheral-type Benzodiazepine Receptor (PBR), TSPO (gene 706) (P30536 whole entry, looked up): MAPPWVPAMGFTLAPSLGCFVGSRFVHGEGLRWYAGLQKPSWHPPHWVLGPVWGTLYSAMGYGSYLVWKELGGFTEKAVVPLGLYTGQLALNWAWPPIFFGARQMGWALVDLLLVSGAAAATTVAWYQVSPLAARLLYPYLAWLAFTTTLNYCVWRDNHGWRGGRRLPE
As for `CCN(CC)C(=S)SSC(=S)N(CC)CC`, the AC50 was 3.21 µM (active). For `CC(C)C(=O)Nc1ccc([N+](=O)[O-])c(C(F)(F)F)c1`, the outcome was inactive.

Turning to `c1ccc2cc3ccccc3cc2c1`, the result was inactive. Regarding `C[C@@H](Oc1ccc(CNC(=O)c2cccnc2Oc2ccc3c(c2)OCO3)c(F)c1)C(=O)O`, the half-maximal activity concentration (AC50) was 20.8 µM (active).

Another assay addresses Voltage-gated inwardly rectifying potassium channel KCNH2 (Homo sapiens) (UniProt Q12809). The assay can be described thus: NVS_IC_hKhERGCh: NovaScreen (NVS) Ion Channel Assay for human Potassium Channel ERG (KhERGCh) (AID 2283333). The procedure, abridged: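 Cell-free radioligand competition binding on hERG protein extracted from CHO cells, read by filter-based scintillation counting 0.75 h after dosing. Primary screen at 25 uM in duplicate, actives followed in concentration series. Signal loss fitted versus DMSO.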
Regarding `OC[C@H]1O[C@@](CO)(O[C@H]2O[C@H](CO)[C@@H](O)[C@H](O)[C@H]2O)[C@@H](O)[C@@H]1O`, the compound was classed as inactive. As to `O=S(=O)(O)c1ccc(N=Nc2c(O)ccc3cc(S(=O)(=O)O)ccc23)cc1`, the AC50 was 12.3 µM (active). For the compound `c1ccc(C(O[C@@H]2CCCN(CCc3ccc4c(c3)OCO4)C2)c2ccccc2)cc1`, the outcome was inactive. As for `CCCCN1C(=O)[C@@H]([C@H](O)C2CCCCC2)NC(=O)C12CCN(Cc1ccc(Oc3ccc(C(=O)O)cc3)cc1)CC2`, the compound was classed as inactive.

The target in another assay is Glutamate receptor ionotropic, kainate 1 (Rattus norvegicus) (UniProt P22756). The assay can be described thus: NVS_IC_rKAR: NovaScreen (NVS) Ion Channel Assay for rat Kainic Acid Receptors (KAR) (AID 2283334; active = hit-call score of the fitted dose curve at least 0.9, where 1 is the maximum; inactive = score below 0.9). The procedure, abridged:
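Radioligand displacement binding using rat forebrain membranes, 1 h incubation, filter-based scintillation counting. Screened in duplicate at 25 uM, with actives retested in concentration-response up to 50 uM; fitted against DMSO.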
`O=C(O)c1cccc(C[C@@H]2COc3ccc(OCc4nc5cc(F)ccc5s4)cc3[C@@H]2O)c1`: the outcome was inactive. `C=CCc1cc(S(=O)(=O)c2ccc(O)c(CC=C)c2)ccc1O`: the outcome was inactive. As for `OC[C@H]1O[C@@](CO)(O[C@H]2O[C@H](CO)[C@@H](O)[C@H](O)[C@H]2O)[C@@H](O)[C@@H]1O`, the outcome was inactive. Regarding `O=S(=O)(O)c1ccc(N=Nc2c(O)ccc3cc(S(=O)(=O)O)ccc23)cc1`, the compound was called inactive. Turning to `COc1cc2c(c(OC)c1OC)-c1ccc(OC)c(=O)cc1[C@@H](NC(C)=O)CC2`, the compound was called inactive.

A further assay has as its target rat Peripheral-type Benzodiazepine Receptor (PBR), Tspo (gene 24230) (UniProt P16257). The assay can be described thus: NVS_MP_rPBR: NovaScreen (NVS) Membrane Protein Assay for rat Peripheral-type Benzodiazepine Receptor (PBR) (AID 2283335). In a few lines: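 Radioligand displacement, rat kidney membrane prep, 1 h exposure, filter-based scintillation read; DMSO baseline, loss-of-signal scored. Primary screen at 25 uM in duplicate, actives followed up in concentration series.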
On to `CCN(CC)C(=S)SSC(=S)N(CC)CC`, for which the half-maximal activity concentration (AC50) was 0.31 µM (active). `CC(C)C(=O)Nc1ccc([N+](=O)[O-])c(C(F)(F)F)c1`: the AC50 is 4.95 µM (active).

Take `c1ccc(C(O[C@@H]2CCCN(CCc3ccc4c(c3)OCO4)C2)c2ccccc2)cc1`: the call was inactive.

The next assay deals with Small conductance calcium-activated potassium channel protein 1 (Rattus norvegicus) (UniProt P70606). As to the kind of experiment: NVS_IC_rKCaCh: NovaScreen (NVS) Ion Channel Assay for rat Potassium Channel, Ca2+ Act., VI (KCaCh) (AID 2283336). In a few lines:
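Radioligand binding to rat forebrain membranes, cell-free, read 1 hour after dosing by filter-based scintillation counting. Compounds first run in duplicate at 25 uM, actives then in concentration series; loss of signal vs DMSO indicates displacement.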
With `CC1(C)C(=O)N(Cl)C(=O)N1Cl`, the result was inactive.

Consider `OCc1ccccc1`, for which the outcome was inactive. Turning to `Cc1nc(-c2ccccn2)ncc1C(=O)Nn1cc(C)c2cc(F)ccc21`, the result was inactive.
